The results in this text go back to PubChem BioAssay AID1285 (Columbia University Molecular Screening Center, 2008).

In general, inhibition refers to the drop in the measured response relative to a control, in per cent.

Screen size: about 190,000 compounds; about 1,600 (0.84%) were called active.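 How the source made its calls: active means inhibition above a set limit, derived from the sample mean plus 3 SD (cut at about 45% in these data); inconclusive means one replicate passes the limit while the other fails; inactive means the rest.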 This excerpt belongs to a sample that is enriched for actives.

This assay is described as follows: inhibitors of APP translation via 5'UTR reporter, primary screen, APP 5'UTR luciferase, SH-SY5Y cells (AID 1285). To be noted: SH-SY5Y APP 5'UTR-luciferase reporter, luminescence; at 2 µM; hits give high values. For orientation: Reporter assays use an easily measured gene product as a stand-in for the process of interest.
With `CC1=NCCN1S(=O)(=O)c1cccc([N+](=O)[O-])c1`, the inhibition is 11.4% (inactive).
Take `Cc1oc2c(c1C(=O)N1CCOCC1)C(=O)c1ccccc1C2=O`: the inhibition was 2.1% (inactive).
With `CCC1(CC)NC(=O)N(CC(=O)OCC(=O)NC(=O)c2ccccc2)C1=O`, the inhibition is 5.8% (inactive).
`CCOC(=O)N1CCN(C(=O)CSc2ccc(Cl)cc2)CC1`: the inhibition is 5% (inactive).
The result for `COc1cc2nc(CN(C)Cc3ccc(F)cc3)[nH]c(=O)c2cc1OC` reads -10.3% (inactive); that for `O=C(CC(NC(=O)c1ccccc1)c1ccccc1)Nc1ccc(F)c(F)c1` (centres undefined), 24.2% (inactive).
Take `O=C(NNC(=S)Nc1ccccc1)c1cccc(S(=O)(=O)N2CCOCC2)c1`: the inhibition is -32.5% (inactive).
For the compound `COC(=O)/C=C\C(=O)Nc1cccc([N+](=O)[O-])c1`, the inhibition is 65% (active).
The same measure for `CC(Sc1nnnn1C)C(=O)NC(=O)NC1CCCCC1` (centres undefined): -31% (inactive).
In the case of `C/C(=N\N)c1c(-c2ccccc2)c2cc(Br)ccc2[nH]c1=O`, the inhibition was -3.6% (inactive).
`Clc1ccc(CN2CCN(/N=C/c3cccnc3)CC2)cc1`: the inhibition was -6.8% (inactive).
In the case of `CCCOC(=O)c1[nH]c2c(c1C)C(=O)CC(c1cccs1)C2` (centres undefined), the inhibition was 92% (active).
Turning to `COC(=O)c1cc2c(ccn2C)n1C`, the inhibition is -10.6% (inactive).
The same measure for `CC(C)(C)NC(=O)C(=O)NCc1ccncc1`: -1.4% (inactive).
As to `COc1ccc(NC(=S)NCCNC(C)=O)cc1`, the inhibition was -0.5% (inactive).
`CCCCn1nc(C(=O)Nc2ccc(S(=O)(=O)Nc3ncccn3)cc2)c2ccccc2c1=O`: the inhibition is -36.5% (inactive).
For the compound `Cc1ccc(S(=O)(=O)N(CC(=O)NN=C2CCN(C)CC2)c2ccc(F)cc2)cc1`, the inhibition was -21% (inactive).
The same measure for `O=c1c([N+](=O)[O-])cccn1Cc1ccc(F)cc1Cl`: -2.2% (inactive).
The result for `C=CCn1c(SCC(=O)NCc2ccccc2)nnc1-c1cc(Br)ccc1O` reads 55.6% (active); that for `CC(C)(C)NC(=O)NC(=O)COC(=O)C1(C)CC1(Cl)Cl` (centres undefined), 12.7% (inactive).
Consider `C/C(Cn1nnc2ccccc21)=N\OC(=O)c1cc(F)c(F)cc1Cl`, for which the inhibition is -4.6% (inactive).
As for `CC(=O)Nc1ccc(S(=O)(=O)N2CCN(C3CCCCCCC3)CC2)cc1`, the inhibition was -4.6% (inactive).
As to `Cc1ccccc1CCN(CC(=O)NC1CCCCC1)C(=O)c1csnn1`, the inhibition is 11.3% (inactive).
As to `CN(NC(=O)c1ccccc1F)c1nc(C(F)(F)F)nc2ccccc12`, the inhibition was 91% (active).
With `C/C(=C\c1ccccc1)C1NC(=O)c2c(sc3c2CCCC3)N1` (centres undefined), the inhibition is 14.6% (inactive).
Regarding `COCCOC(=O)C1=C(C)NC(=O)CC1c1cc2c(cc1Br)OCO2` (centres undefined), the inhibition was 3.7% (inactive).
In the case of `Cc1nn(C)cc1/C=N/NC(=O)c1sc2ccccc2c1Cl`, the inhibition is 55.6% (active).
As for `Cc1cnc(NC(=O)CSc2nnc(-c3ccc(Cl)cc3Cl)n2N)s1`, the inhibition was -0.1% (inactive).
The same measure for `CCN(CC)S(=O)(=O)c1ccc(Cl)c(NC(=O)c2ccncc2)c1`: 17.9% (inactive); for `CCOc1c(Cl)cc(/C=N/O)cc1OC`: -23.6% (inactive).
`Cc1cccc(N2C(=O)SC(SC(=Nc3ccccc3)Nc3ccccc3)C2=O)c1` (centres undefined): the inhibition is -14.2% (inactive).
With `Cc1nc([N+](=O)[O-])c(NCCCO)n1Cc1ccccc1`, the inhibition was 6.3% (inactive).
Regarding `CN(C(=O)CSc1nnc(N)s1)c1c(N)n(Cc2ccccc2)c(=O)[nH]c1=O`, the inhibition was -12.7% (inactive).
Take `CCOC(=O)c1ccccc1NS(=O)(=O)c1ccc(OC)cc1`: the inhibition is -5.3% (inactive).
For the compound `CC(=O)N1CCN(S(=O)(=O)c2cccc(C(=O)NC3CCC(C)CC3)c2)CC1` (centres undefined), the inhibition is 2.6% (inactive).
As for `CCOc1ccc(-n2c(O)c(/C=N/Nc3nnc(C)c(=O)[nH]3)c3ccccc3c2=O)cc1`, the inhibition was -5.3% (inactive).
The result for `CCOc1cc(NC(=O)CCl)c(OCC)cc1NC(C)=O` reads 5.3% (inactive); that for `CCOc1cc(CNn2c(C)nnc2SCC(=O)NC(C)(C)C)ccc1OCC(=O)NC(C)(C)C`, 21.4% (inactive).
As for `O=C(Nc1ccon1)c1sc2ccccc2c1Cl`, the inhibition was -68.6% (inactive).
Consider `COc1ccc(CS(=O)/C(Cl)=C(/Cl)C(=O)Nc2ccc(OC)nc2)cc1` (centres undefined), for which the inhibition is 94% (active).
With `Cc1ccc(NC(=O)c2ccc(Oc3ncccn3)cc2)cc1`, the inhibition is -39.8% (inactive).
`O=C(NNc1ccccn1)c1ccc(Cl)nc1`: the inhibition was 9.8% (inactive).
For `O=[N+]([O-])c1cccc(/C([O-])=C(/C(=S)Nc2ccccc2F)[n+]2ccccc2)c1`, the inhibition is -11.7% (inactive).
Consider `CCOC(=O)CSc1ncc(-c2cccc(Cl)c2)cn1`, for which the inhibition is -2.7% (inactive).
As for `COc1ccc(NC(=S)Nc2ccccc2Cl)cn1`, the inhibition is -6.6% (inactive).
As for `Cc1ccc(-c2nn(-c3ccccc3)cc2/C=N/NC(=O)c2ccc3c(c2)OCO3)cc1`, the inhibition was 4.8% (inactive).
Take `N#CC1=C(N)Oc2c(sc3ccccc23)C1c1ccco1` (centres undefined): the inhibition was 56.2% (active).
Take `CCOC(=O)c1c(C)[nH]c2c1-c1ccccc1C(=O)C2=O`: the inhibition was 95.9% (active).
The result for `O=C(COC(=O)c1cc(-c2cccs2)nn1-c1ccccc1)Nc1cc([N+](=O)[O-])ccc1Cl` reads -13.5% (inactive); that for `Cc1ccc(S(=O)(=O)C2C(=O)NC3(C)CC2c2ccccc2O3)cc1` (centres undefined), -1.5% (inactive); that for `CC(=O)Nc1ccc(OCC(=O)NCc2ccc(C)cc2)cc1`, -8.4% (inactive).
The result for `COc1ccc(NC(=O)c2nc(-n3nc(C)cc3C)ccc2Cl)cc1Cl` reads 21.2% (inactive); that for `CCCn1c(NC(=O)C23CC4CC(CC(O)(C4)C2)C3)nc2ccccc21`, 9% (inactive); that for `Oc1ccc(/C=N/N(Cc2ccccc2)c2ccccc2)cc1`, -13.4% (inactive).
The same measure for `CC(=O)Nc1ccc(S(=O)(=O)N2CCN(C(=O)c3ccccc3F)CC2)cc1`: 94.3% (active).
As for `Nc1nnc(SCC(=O)OCc2ccc(Cl)c(Cl)c2)s1`, the inhibition is 86.8% (active).
Turning to `COc1ccc(CC(=O)NC(C)CCc2ccccc2)cc1` (centres undefined), the inhibition is 18.8% (inactive).
For the compound `COc1cc2c(cc1/C=C1/NC(=O)N(c3ccccc3)C1=O)OCO2`, the inhibition was -15.4% (inactive).
The result for `Cc1cc(C(=O)OCC(=O)NCc2ccco2)c(C)n1-c1ccccc1` reads 60.8% (active); that for `O=c1nc(N/N=C/c2ccco2)cn[nH]1`, 12.4% (inactive); that for `Cc1ccccc1OCCOc1ccc([N+](=O)[O-])cc1/C=N/n1cnnc1`, 45.2% (active).
As for `O=C(CN1CCN(S(=O)(=O)c2ccc(F)cc2)CC1)Nc1ccccc1F`, the inhibition was -2% (inactive).
As for `Cc1cc2c(c(=O)n1Cc1ccco1)C(c1ccccc1)C(C#N)=C(N)O2` (centres undefined), the inhibition is -7.5% (inactive).
For the compound `Cc1ccc(S(=O)(=O)N(C)c2ccc(OCC(=O)NC3=NCCS3)cc2)cc1`, the inhibition is -2.9% (inactive).
Take `O=Cc1cn(Cc2ccccc2)nc1-c1cccnc1`: the inhibition is -9.8% (inactive).
In the case of `O=c1[nH]n(-c2cccc(Cl)c2)c2ncccc12`, the inhibition was -4.8% (inactive).
Turning to `CC(C)N(C(=O)CSc1nc(COc2ccccc2)nc2ccccc12)C(C)C`, the inhibition is 48.3% (active).
On to `CCN(CC)S(=O)(=O)c1ccc(N2CCCC2)c(NS(=O)(=O)c2cccs2)c1`, for which the inhibition was 7.7% (inactive).
Consider `Clc1ccc(N/N=C/c2cccs2)nn1`, for which the inhibition was -17.2% (inactive).
On to `O=C(Nc1ccccc1Cl)c1ccc2nsnc2c1`, for which the inhibition is -80.7% (inactive).
For `O=c1cc(-c2ccccc2)[nH]c2cc(F)ccc12`, the inhibition is 89.6% (active).
The result for `C/C(CCc1ccccc1)=N\NC(=O)c1ccc(CN2CCOCC2)cc1` reads -5.3% (inactive); that for `Cc1cccc(N2CCN(c3ccc(C(N)=O)cc3[N+](=O)[O-])CC2)c1C`, -15.7% (inactive); that for `CC1(C)CC(=O)C(N=Nc2ccc(S(=O)(=O)N3CCCCCC3)cc2)=C(O)C1`, 9.4% (inactive).
The result for `COCc1c(C(=O)N/N=C/C2CC=CCC2)nnn1-c1nonc1N` (centres undefined) reads 6.9% (inactive).
For the compound `CCOC(=O)c1cnc(-n2nc(C)cc2C)nc1Nc1cccc(C(C)=O)c1`, the inhibition was -11.9% (inactive).
As for `Cc1ccc2[nH]c(C)c(CCNC(=O)NC3CCCCC3)c2c1`, the inhibition is 2.7% (inactive).
In the case of `COC(=O)Nc1nc2ccc(Sc3ccccc3)cc2[nH]1`, the inhibition is 91.5% (active).
Take `OCCC1CN(Cc2cccc(O)c2)CCN1CCc1ccccc1` (centres undefined): the inhibition was 1% (inactive).
